Source: PubChem BioAssay (NCATS)
Records with an inconclusive call do not appear. The source made the active and inactive calls. Unless noted, the call rests on the fitted dose curve; in most records, active means well fitted curve in the direction sought with a large enough effect; inconclusive means small, poorly fitted or top-dose-only effect, or another doubt; inactive means no such curve, though single readings can be large; an effect the other way counts as inactive or inconclusive.

Assays:
[1] = target: Estrogen receptor (Homo sapiens) (UniProt P03372); assay: qHTS assay for small molecule antagonists of estrogen receptor alpha signaling (AID 588513; active means well fitted curve in the direction sought with a large enough effect in the signal ratio, with a control signal flat, not every such curve was filed as active; the % refers to the signal ratio; further: on the % scale 0 is the no-effect control and ±100 the full control effect)
Sequence of Estrogen receptor (Homo sapiens) (P03372 whole entry, looked up): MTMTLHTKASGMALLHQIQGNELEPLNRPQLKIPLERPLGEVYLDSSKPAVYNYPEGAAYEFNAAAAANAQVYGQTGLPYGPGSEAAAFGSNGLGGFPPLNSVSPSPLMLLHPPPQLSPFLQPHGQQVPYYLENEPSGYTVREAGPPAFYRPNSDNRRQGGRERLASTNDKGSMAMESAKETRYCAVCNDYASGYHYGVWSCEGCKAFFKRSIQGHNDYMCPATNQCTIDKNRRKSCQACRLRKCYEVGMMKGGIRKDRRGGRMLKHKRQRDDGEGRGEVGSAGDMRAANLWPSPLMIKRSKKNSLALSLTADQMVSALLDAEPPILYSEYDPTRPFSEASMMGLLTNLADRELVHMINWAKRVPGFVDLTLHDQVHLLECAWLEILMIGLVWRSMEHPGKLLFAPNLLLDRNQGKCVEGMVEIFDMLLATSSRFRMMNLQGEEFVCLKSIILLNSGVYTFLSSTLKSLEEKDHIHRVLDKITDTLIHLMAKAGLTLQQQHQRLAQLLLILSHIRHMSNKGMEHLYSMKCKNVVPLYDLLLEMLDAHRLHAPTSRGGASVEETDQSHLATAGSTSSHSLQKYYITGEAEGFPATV
Method in brief: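 Antagonist mode: inhibition of 0.5 nM 17-beta-estradiol-driven beta-lactamase reporter in HEK 293 ER-alpha-UAS-bla cells, 18 h at 37C, CCF4 readout after 2 h at RT. Normalised to estradiol and DMSO; titration fitted to Hill.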

[2] = target: Estrogen receptor (Homo sapiens) (UniProt P03372); assay: qHTS assay for small molecule agonists of estrogen receptor alpha signaling (AID 588514; calls by dose curve;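 further: 0% = vehicle only and 100% = reference agonist; nearly all actives have a fitted effect of over 70% in size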)
Method in brief: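 Read-out: CCF4 fluorescence from a beta-lactamase reporter in ER-alpha-UAS-bla HEK 293 cells after 18 hrs of compound exposure at 37 C. Normalized to 20 nM 17-beta-estradiol (100%) and DMSO (0%).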

[3] = target: Glucocorticoid receptor (Homo sapiens) (UniProt P04150); assay: qHTS assay for small molecule agonists of glucocorticoid receptor signaling (AID 588532; active means well fitted curve in the direction sought with a large enough effect in the signal ratio, with a control signal flat; the % refers to the signal ratio;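 further: 100% = dexamethasone at 0.1 µM and 0% = DMSO only wells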); details: HeLa MMTV-bla, beta-lactamase ratio, agonist, 18 h; stronger effect = higher value; percent of dexamethasone control, DMSO zero
Sequence of Glucocorticoid receptor (Homo sapiens) (P04150 whole entry, looked up): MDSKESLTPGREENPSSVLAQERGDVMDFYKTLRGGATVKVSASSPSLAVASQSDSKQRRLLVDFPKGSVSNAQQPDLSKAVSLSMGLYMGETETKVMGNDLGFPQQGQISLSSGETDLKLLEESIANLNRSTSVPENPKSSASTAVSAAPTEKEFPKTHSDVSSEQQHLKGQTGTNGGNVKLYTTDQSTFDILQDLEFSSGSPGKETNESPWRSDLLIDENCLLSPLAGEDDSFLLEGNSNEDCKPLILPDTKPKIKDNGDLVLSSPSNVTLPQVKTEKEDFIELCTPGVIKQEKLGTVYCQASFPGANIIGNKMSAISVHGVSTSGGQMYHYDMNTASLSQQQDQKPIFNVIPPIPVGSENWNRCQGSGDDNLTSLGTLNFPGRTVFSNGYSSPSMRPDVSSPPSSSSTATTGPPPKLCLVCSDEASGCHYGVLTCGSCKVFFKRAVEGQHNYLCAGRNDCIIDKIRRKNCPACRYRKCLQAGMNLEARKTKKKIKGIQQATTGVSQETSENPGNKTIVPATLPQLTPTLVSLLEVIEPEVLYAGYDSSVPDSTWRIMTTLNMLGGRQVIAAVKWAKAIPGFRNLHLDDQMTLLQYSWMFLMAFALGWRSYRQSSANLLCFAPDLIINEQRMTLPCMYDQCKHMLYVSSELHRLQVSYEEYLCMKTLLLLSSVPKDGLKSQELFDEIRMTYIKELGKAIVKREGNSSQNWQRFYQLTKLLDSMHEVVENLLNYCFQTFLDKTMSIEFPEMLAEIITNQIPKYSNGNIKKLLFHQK
Method in brief: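 HeLa GRE-bla reporter cells; 18 h compound exposure at 37 C; 2 h CCF4 loading at room temperature; fluorescence at 460 and 530 nm; EC50 by Hill equation.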

[4] = qHTS assay for small molecule antagonists of peroxisome proliferator-activated receptor delta signaling (AID 588535); details: HEK293T PPARd-UAS-bla, beta-lactamase FRET ratio, 18 h; 460 nm channel;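 further: cells co-treated with a PPAR-delta agonist as stimulator during compound exposure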
Method in brief: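 Beta-lactamase reporter read-out (405 nm excitation, 460/530 nm emission) after CCF4 loading for 2 hrs at RT. HEK293T PPAR-delta-UAS-bla cells, 2% charcoal/dextran FBS, compounds for 18 hrs at 37 C. Hill fit gave IC50 and efficacy.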

[5] = target: Peroxisome proliferator-activated receptor gamma (Homo sapiens) (UniProt P37231); assay: qHTS assay for small molecule agonists of peroxisome proliferator-activated receptor gamma signaling (AID 588536; active means well fitted curve in the direction sought with a large enough effect in the signal ratio, with a control signal flat, not every such curve was filed as active; the % refers to the signal ratio;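 further: 0% = DMSO basal wells and 100% = rosiglitazone at 2 µM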)
Sequence of Peroxisome proliferator-activated receptor gamma (Homo sapiens) (P37231 whole entry, looked up): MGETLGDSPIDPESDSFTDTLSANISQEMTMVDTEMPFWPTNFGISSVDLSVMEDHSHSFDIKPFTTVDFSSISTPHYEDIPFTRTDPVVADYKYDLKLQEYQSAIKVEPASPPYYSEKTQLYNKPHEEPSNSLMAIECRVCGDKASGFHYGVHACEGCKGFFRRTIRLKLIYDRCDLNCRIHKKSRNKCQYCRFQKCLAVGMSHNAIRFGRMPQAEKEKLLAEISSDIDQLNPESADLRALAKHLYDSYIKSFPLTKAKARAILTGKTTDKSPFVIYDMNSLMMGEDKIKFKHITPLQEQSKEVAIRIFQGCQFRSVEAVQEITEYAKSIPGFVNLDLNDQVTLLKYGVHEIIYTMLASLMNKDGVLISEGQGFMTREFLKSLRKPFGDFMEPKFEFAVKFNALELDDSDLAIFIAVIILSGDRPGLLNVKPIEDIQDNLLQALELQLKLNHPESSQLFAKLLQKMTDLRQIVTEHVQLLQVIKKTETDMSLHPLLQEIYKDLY
Method in brief: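 This is an agonist-mode beta-lactamase reporter assay in HEK293 PPAR-gamma-UAS-bla cells with 1% charcoal/dextran FBS. Compound titrations ran 16 h at 37 C before CCF4 detection. EC50 and efficacy are Hill fits scaled to 2 uM rosiglitazone (100%) and DMSO basal.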

[6] = target: Vitamin D3 receptor (Homo sapiens) (UniProt P11473); assay: qHTS assay for small molecule antagonists of vitamin D receptor signaling (AID 588541; calls by dose curve;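 further: receptor activated by calcitriol during compound treatment; series mostly up to about 77 µM; on the % scale 0 is the no-effect control and ±100 the full control effect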)
Sequence of Vitamin D3 receptor (Homo sapiens) (P11473 whole entry, looked up): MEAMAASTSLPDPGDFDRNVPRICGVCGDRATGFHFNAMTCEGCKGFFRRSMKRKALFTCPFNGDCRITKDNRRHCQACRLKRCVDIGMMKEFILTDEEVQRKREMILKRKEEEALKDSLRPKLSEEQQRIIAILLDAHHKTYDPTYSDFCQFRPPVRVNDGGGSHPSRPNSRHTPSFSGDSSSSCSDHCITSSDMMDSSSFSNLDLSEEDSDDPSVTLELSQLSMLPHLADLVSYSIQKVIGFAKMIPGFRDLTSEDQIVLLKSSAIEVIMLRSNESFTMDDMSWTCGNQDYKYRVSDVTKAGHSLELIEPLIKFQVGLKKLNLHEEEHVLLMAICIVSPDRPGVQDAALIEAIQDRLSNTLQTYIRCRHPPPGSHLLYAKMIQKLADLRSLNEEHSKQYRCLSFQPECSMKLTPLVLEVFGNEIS
Method in brief: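 VDR-UAS-bla HEK293T cells in 2% charcoal-stripped FBS were stimulated with 1-alpha,25-dihydroxyvitamin D3 (3 nM final) plus compound for 16 h at 37 C. The beta-lactamase CCF4 readout was normalized to 50 nM agonist and DMSO, and Hill fits gave IC50.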

[7] = qHTS assay for small molecule agonists of retinoid X receptor alpha signaling (AID 588544; calls by dose curve;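 on activation: 0% = DMSO basal wells and 100% = reference agonist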); details: HEK293T RXRa-UAS-bla, beta-lactamase reporter, 18 h; 530 nm emission
[8] = target: Retinoic acid receptor RXR-alpha (Homo sapiens) (UniProt P19793); assay: as above
Sequence of Retinoic acid receptor RXR-alpha (Homo sapiens) (P19793 whole entry, looked up): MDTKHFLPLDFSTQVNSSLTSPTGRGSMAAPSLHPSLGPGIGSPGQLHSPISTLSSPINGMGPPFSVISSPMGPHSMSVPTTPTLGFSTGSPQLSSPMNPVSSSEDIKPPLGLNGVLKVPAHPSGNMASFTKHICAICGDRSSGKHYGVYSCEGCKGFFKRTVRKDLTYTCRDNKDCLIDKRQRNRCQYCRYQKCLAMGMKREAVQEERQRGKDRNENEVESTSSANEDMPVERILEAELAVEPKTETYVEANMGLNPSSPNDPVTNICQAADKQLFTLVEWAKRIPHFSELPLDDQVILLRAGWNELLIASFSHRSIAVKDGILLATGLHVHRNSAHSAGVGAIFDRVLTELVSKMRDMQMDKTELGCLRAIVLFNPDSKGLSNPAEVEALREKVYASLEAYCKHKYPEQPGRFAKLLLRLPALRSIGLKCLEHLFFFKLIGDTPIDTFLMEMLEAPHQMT

[9] = qHTS assay for small molecule antagonists of retinoid X receptor alpha signaling (AID 588546; active means well fitted inhibition curve with a large enough effect in the signal ratio, with a control signal flat, not every such curve was filed as active; the % refers to the signal ratio;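 further: cells stimulated with 9-cis-retinoic acid as agonist; on the % scale 0 is the no-effect control and ±100 the full control effect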); details: HEK293T RXRa-UAS-bla, beta-lactamase ratio, antagonist mode; measured here: W530 green channel, cytotoxicity proxy
Method in brief: (§1)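 Beta-lactamase reporter inhibition, read as CCF4 fluorescence ratio (ex 405, em 460/530 nm) after 2 h at RT. HEK293T UAS-bla cells, 2500/well, were stimulated with 9-cis-RA at 500 or 100 nM final alongside test compound for 18 h at 37 C.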

[10] = target: Retinoic acid receptor RXR-alpha (Homo sapiens) (UniProt P19793); assay: as above; details: HEK293T RXRa-UAS-bla, beta-lactamase ratio, antagonist mode
Method in brief: as §1

[11] = target: Thyroid hormone receptor beta (Homo sapiens) (UniProt P10828); assay: qHTS assay for small molecule antagonists of thyroid hormone receptor beta signaling (AID 588547; active means well fitted inhibition curve with a large enough effect in the signal ratio, with a control signal flat, not every such curve was filed as active; the % refers to the signal ratio;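 further: cells stimulated with 0.4 nM T3 agonist during compound exposure; series mostly up to about 77 µM; on the % scale 0 is the no-effect control and ±100 the full control effect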); details: TR-UAS-bla HEK293, beta-lactamase ratio, antagonist mode, 18 h
Sequence of Thyroid hormone receptor beta (Homo sapiens) (P10828 whole entry, looked up): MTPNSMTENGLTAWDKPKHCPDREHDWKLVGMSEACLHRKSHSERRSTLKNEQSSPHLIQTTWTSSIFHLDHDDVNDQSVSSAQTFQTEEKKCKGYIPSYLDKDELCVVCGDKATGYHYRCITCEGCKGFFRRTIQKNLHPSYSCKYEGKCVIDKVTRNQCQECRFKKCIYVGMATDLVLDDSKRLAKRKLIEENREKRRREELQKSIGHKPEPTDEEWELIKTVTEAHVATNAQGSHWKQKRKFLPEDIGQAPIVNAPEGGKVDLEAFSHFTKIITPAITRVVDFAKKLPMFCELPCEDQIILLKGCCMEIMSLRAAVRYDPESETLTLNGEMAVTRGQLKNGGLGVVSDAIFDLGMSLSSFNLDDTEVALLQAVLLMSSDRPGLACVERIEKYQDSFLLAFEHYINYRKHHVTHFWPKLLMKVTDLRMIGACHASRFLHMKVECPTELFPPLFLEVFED
Method in brief: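 TR-UAS-bla GripTite HEK293 cells in 2% charcoal/dextran FBS medium; compounds 0.59 nM to 92 uM with T3 at 0.4nM final, 18 h at 37 C. Beta-lactamase read by CCF4 fluorescence (460/530 nm); Hill fits gave IC50 and efficacy.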

[12] = qHTS assay for small molecule activators of the nuclear factor-kappa B (NF-kB) signaling pathway (AID 651749; active means well fitted activation curve with a large enough effect in the signal ratio; the % refers to the signal ratio; further: series mostly up to about 77 µM; % of control where 0% means no effect); details: NF-kB-bla ME-180 cells, beta-lactamase FRET ratio, 16 h; activation: stronger effect = higher value
Method in brief: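 NF-kB-bla ME-180 cells, 2,000/well; 23 nL compound or DMSO pinned; 16 hr, 37C/5% CO2; beta-lactamase FRET read-out.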

[13] = qHTS assay for environmental chemicals that activate the Aryl hydrocarbon Receptor (AhR) signaling pathway (AID 651777); details: 1A2-DRE human hepatoma cells, luciferase, 24 h; activation: stronger effect = higher value; further: % of control where 0% means no effect; nearly all actives have a fitted effect of over 15% in size
Method in brief: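 Concentration–response screening used 1,200 1A2-DRE cells per well, 24 hr compound exposure (37 C, 5% CO2), and One-Glo luminescence as the AhR-driven CYP1A2 reporter signal.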

[14] = target: Peroxisome proliferator-activated receptor alpha (Homo sapiens) (UniProt Q07869); assay: qHTS assay for small molecule agonists of the peroxisome proliferator-activated receptor alpha (PPARalpha) signaling pathway (AID 651778); details: PathHunter PPARalpha complementation, chemiluminescence, 6 h; max response: stronger effect = higher value; further: % of control where 0% means no effect
Sequence of Peroxisome proliferator-activated receptor alpha (Homo sapiens) (Q07869 whole entry, looked up, the tested form may be a part): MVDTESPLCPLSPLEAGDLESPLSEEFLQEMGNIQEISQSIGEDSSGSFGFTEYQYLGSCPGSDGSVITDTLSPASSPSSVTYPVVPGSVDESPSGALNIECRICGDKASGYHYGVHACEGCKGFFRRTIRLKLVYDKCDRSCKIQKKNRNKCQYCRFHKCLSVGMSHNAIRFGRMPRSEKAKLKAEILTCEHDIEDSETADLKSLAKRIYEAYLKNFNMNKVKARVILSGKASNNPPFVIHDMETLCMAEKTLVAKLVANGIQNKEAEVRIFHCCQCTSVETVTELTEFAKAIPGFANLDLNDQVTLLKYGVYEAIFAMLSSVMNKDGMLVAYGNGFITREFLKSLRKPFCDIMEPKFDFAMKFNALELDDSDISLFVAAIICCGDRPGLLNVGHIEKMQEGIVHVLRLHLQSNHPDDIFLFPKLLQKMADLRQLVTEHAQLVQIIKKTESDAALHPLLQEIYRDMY
Method in brief: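 Enzyme-fragment complementation assay in which ligand-bound PPARalpha translocates and forms an active enzyme that generates chemiluminescence. Cells were plated overnight, exposed to compound for 6 hr at 37 C, and then given detection reagent for 60 min at room temperature.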

[15] = qHTS assay for cell viability of HEK293 cells (AID 743288); details: ATP luminescence (CellTiter-Glo), 18 h; max response: stronger effect = lower value; further: on the % scale 0 is the no-effect control and ±100 the full control effect; nearly all actives have a fitted effect of over 50% in size
Method in brief: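 Readout is luciferase-coupled ATP content (CellTiter-Glo luminescence, 30 min room temperature) as a measure of metabolically competent cells. Parental HEK293 cells were plated 5 h or more before compound addition, then treated 18 h at 37 C.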

[16] = qHTS assay for cell viability of the p53RE-bla HCT-116 cell line (AID 743292); further: on the % scale 0 is the no-effect control and ±100 the full control effect; nearly all actives have a fitted effect of over 55% in size
Method in brief: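 Compound-exposed HCT-116 (p53RE-bla) cells, 4,000 per well, were kept 16 h at 37 C following a 5 h preincubation. Cell number was estimated from total ATP by CellTiter-Glo luminescence read after 30 min at room temperature.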

[17] = target: Nuclear receptor subfamily 1 group I member 2 (Rattus norvegicus) (UniProt Q9R1A7); assay: qHTS assay for small molecule activators of the rat pregnane X receptor (rPXR) signaling pathway (AID 651751; call rule not given here; further: 0% is about no effect); details: rPXR reporter cells, luciferase (One-Glo), 24 h
Sequence of Nuclear receptor subfamily 1 group I member 2 (Rattus norvegicus) (Q9R1A7 whole entry, looked up): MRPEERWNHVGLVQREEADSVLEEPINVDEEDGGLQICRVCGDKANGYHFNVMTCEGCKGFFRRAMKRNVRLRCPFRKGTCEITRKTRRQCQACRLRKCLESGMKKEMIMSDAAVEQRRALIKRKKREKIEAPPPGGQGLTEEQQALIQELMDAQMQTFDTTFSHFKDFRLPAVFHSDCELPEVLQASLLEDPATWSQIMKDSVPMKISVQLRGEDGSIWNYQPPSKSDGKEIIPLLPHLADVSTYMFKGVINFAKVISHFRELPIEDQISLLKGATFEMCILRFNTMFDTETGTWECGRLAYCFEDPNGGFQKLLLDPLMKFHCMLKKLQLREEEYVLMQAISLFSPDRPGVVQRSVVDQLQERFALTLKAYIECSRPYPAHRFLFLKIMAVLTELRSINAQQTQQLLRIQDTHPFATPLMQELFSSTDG

[18] = qHTS assay for small molecule activators of the human pregnane X receptor (PXR) signaling pathway (AID 720659; call rule not given here; further: 0% is about no effect)
[19] = target: Thyroid hormone receptor beta (Homo sapiens) (UniProt P10828); assay: qHTS assay for small molecule agonists of thyroid hormone receptor beta signaling (AID 588545; calls by dose curve)
Method in brief: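 Agonist-mode beta-lactamase reporter assay, HEK 293 cells, 2% charcoal/dextran FBS; cells plated 4 hrs, compound 18 hrs at 37 C, CCF4 2 hrs RT. Normalized to 10 nM T3 (100%) and DMSO (0%); Hill fit gives EC50, efficacy.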

[20] = qHTS assay for small molecule agonists of the antioxidant response element (ARE) signaling pathway measured by Nrf2-dependant transcriptional activity - cell viability counter screen (AID 720653; active means well fitted curve in the direction sought with a large enough effect in the repeat runs; an effect the other way counts as inactive or inconclusive; further: on the % scale 0 is the no-effect control and ±100 the full control effect); details: ARE-bla HepG2 viability, CellTiter-Glo ATP luminescence, 16 h; max response: stronger effect = lower value
Method in brief: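 ARE-bla HepG2 cells treated with compounds for 16 h at 37C; this counter screen measures viability as intracellular ATP by CellTiter-Glo luminescence after 30 min at room temperature.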

Row | Compound | Potency [1] | Potency [2] | activation [3] | max response [4] [%] | outcome [5] | Potency [6] | max response [7] [%] | Potency [8] | max response [9] [%] | max response [10] | activity change % (negative = inhibition) [11] | activation [12] | activation [13] | max response [14] | max response [15] | Potency [16] | max response [17] | outcome [18] | Potency [19] | max response [20]
1 | CS/C(=N\O)C(=O)N(C)C | inactive | inactive | 1.45% (inactive) | 31.5 | inactive | inactive | 6.39 | inactive | 0.656 | -15.6% (inactive) | -12.9% (inactive) | -2.88% (inactive) | -0.34% (inactive) | -1.04% (inactive) | -6.73% (inactive) | inactive | -0.0731% (inactive) | inactive |  | 
2 | CNc1nc(=O)n(C2CCCCC2)c(=O)n1C | inactive | inactive | -5.96% (inactive) | 8.32 |  |  | -10.1 | inactive | -10.4 |  |  | -1.72% (inactive) | 2.39% (inactive) | -0.955% (inactive) | -6.85% (inactive) |  | -0.0446% (inactive) | inactive | inactive | 3.71% (inactive)
3 | Nc1cc(Cl)nc(C(=O)O)c1Cl | inactive | inactive | -6.13% (inactive) | -21.2 | inactive | inactive |  |  | -11.4 | -3.66% (inactive) | 12% (inactive) | 0.121% (inactive) | 1.56% (inactive) | -2.9% (inactive) | 1.25% (inactive) | inactive | 2.09% (inactive) | inactive | inactive | -4.32% (inactive)
4 | COC(=O)c1ccccc1S(=O)(=O)NC(=O)Nc1nc(OC(F)F)cc(OC(F)F)n1 | inactive | inactive | -5.76% (inactive) | -18.5 | inactive | inactive | -18.6 | inactive | -7.16 | -2.35% (inactive) |  | -2.94% (inactive) | -0.662% (inactive) | -0.141% (inactive) | 0.401% (inactive) | inactive | 1.81% (inactive) | inactive | inactive | 4.57% (inactive)
5 | C=C(C)C(=O)OCCCCCCCCCCCCCCCC | inactive | inactive | 0.746% (inactive) | -9.92 | inactive | inactive | -13 | inactive | -3.04 | -1.04% (inactive) | -5.63% (inactive) | -3.24% (inactive) | 0.0765% (inactive) | -2.7% (inactive) | -1.34% (inactive) | inactive | 2.75% (inactive) | inactive | inactive | 
6 | CCCC/C=C\CCCCCCCCO | inactive | inactive |  | 56.8 | inactive | inactive | -17 | inactive | -4.18 | -9.15% (inactive) | 3.63% (inactive) | -0.809% (inactive) | 0.183% (inactive) | 2.88% (inactive) | -8.96% (inactive) | inactive | 12.2% (inactive) | inactive | inactive | -0.523% (inactive)
